An excerpt weighted towards active compounds, which were near 3.4% of everything screened.
GPR151 activ: activates the human receptor GPR151; AID 1508602; Q8TDV0; activation, % at 11.2 µM; PathHunter beta-arrestin GPR151 cells, luminescence; 1% of 650,000 active; in the data active = activation above about 4.9%
TEAD-YAP inh: TEAD-YAP interaction inhibition; HEK-TIYL cells, TEAD-Gal4/YAP UAS-luciferase luminescence; inhibition, % at 9.12 µM; 1.4% of 640,000 active; in the data active = inhibition above about 32%
FBW7 act: activators of human E3 ligase FBW7; Q969H0; AlphaScreen FBW7–phospho-cyclin E peptide binding, activator screen; normalized activity (activation), % at 26.1 µM; 0.13% of 650,000 active; AID 1259310; in the data active = normalized activity above about 1.9%;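 note: purified mutant Fbw7 with reduced substrate affinity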
Target sequence (Q969H0 whole entry, looked up): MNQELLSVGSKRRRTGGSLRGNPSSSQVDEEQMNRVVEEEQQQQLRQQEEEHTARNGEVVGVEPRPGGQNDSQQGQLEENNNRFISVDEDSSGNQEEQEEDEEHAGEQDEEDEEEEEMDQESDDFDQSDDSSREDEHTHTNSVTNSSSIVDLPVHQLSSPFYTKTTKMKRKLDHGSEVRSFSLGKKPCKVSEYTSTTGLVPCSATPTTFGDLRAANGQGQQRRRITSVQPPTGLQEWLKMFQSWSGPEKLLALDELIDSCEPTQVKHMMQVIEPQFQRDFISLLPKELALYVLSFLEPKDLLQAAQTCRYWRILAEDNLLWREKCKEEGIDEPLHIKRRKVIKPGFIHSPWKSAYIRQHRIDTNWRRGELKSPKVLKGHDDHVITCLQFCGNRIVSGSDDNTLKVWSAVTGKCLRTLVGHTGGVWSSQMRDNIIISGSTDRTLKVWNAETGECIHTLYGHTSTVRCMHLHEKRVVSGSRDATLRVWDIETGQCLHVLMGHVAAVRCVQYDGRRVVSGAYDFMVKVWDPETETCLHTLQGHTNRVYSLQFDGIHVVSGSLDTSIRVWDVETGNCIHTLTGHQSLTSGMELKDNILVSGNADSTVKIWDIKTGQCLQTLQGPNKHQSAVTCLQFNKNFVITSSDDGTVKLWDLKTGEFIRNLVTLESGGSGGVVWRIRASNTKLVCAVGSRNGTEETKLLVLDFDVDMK
MITF inh: inhibitors of human MITF. O75030. AlphaScreen MITF homodimerization, bead proximity signal. inhibition, % at 2.6 µM. 0.91% of 650,000 active. AID 1259374; in the data active = inhibition above about 50%
Large screens that a line does not name were inactive.

O=C(c1nc2ccccc2s1)C1CCN(C(=O)Cn2cnc3ccccc3c2=O)CC1	none
Cc1cc(C)cc(-n2c(C)cc(/C=C3/C(=N)N4C=CSC4=NC3=O)c2C)c1	none
OC[C@@H]1CCCN1c1ccnc2c(-c3ccc(Cl)cc3)cnn12	TEAD-YAP inh 85.1
O=S(=O)(N/N=C/c1ccc2c(c1)OCCO2)c1ccc(Br)cc1	none
CCOc1ccccc1C(=O)Nc1c2c(nn1-c1ccc(Cl)cc1)CS(=O)(=O)C2	none
Cc1ccccc1-n1c(SCC(=O)Nc2ccc(C(F)(F)F)cc2)nc2[nH]ncc2c1=O	TEAD-YAP inh 37
O=C(Nc1ccc(Cl)cc1Cl)N[C@H]1C[C@H]2C(=O)N3CCC[C@H]3C(=O)N2C1	none
COc1ccc2c(c1)CC(c1nc3cc(-c4cn[nH]c4C)ccc3c(=O)[nH]1)CO2 (stereo not drawn)	TEAD-YAP inh 40
O=C(CSc1ccc2nnc(-c3cccnc3)n2n1)N1CCCCCC1	none
COc1ccc(C(=O)NC(=S)Nc2cccc(C(=O)O)c2)cc1	TEAD-YAP inh 61
COC(=O)c1cc(Nc2cc(OC)cc(OC)c2)c2cc(C)ccc2n1	TEAD-YAP inh 41.2
CC(=O)Nc1ccccc1NS(=O)(=O)c1ccc2ccccc2c1	TEAD-YAP inh 53
Cc1sc(NC(=O)c2ccc(Cl)s2)c(C(N)=O)c1-c1ccc(F)cc1	TEAD-YAP inh 36
COC(CN(C)C1=NC(=O)/C(=C\c2ccc(SC)cc2)S1)OC	TEAD-YAP inh 42
O=C1CCCCC(=O)N(c2ccccc2)c2ccccc21	none
Cc1c(CCNS(=O)(=O)c2ccc(F)cc2)sc2nc(-c3ccc(F)cc3)nn12	TEAD-YAP inh 37
O=C(CCc1ccccc1)NC(=S)Nc1cccc(S(=O)(=O)N2CCCC2)c1	TEAD-YAP inh 47.1
CC(=O)Cn1c(=O)c2c(nc3oc(C)cn32)n(C)c1=O	none
CC1=C(C(=O)OCCc2ccccc2)C(c2ccccc2[N+](=O)[O-])C2=C(CCCC2=O)N1 (stereo not drawn)	TEAD-YAP inh 47.9
CC1=NN(c2ccccc2)C(=O)/C1=C/c1ccc(N2CCCC2)o1	TEAD-YAP inh 66
N#CCCN(C(=O)CCl)c1ccc(F)cc1	TEAD-YAP inh 82
CCOc1ccc2nc(SCC(=O)NCC3CCCO3)c(C#N)cc2c1 (stereo not drawn)	none
O=C(Nc1ccc(Oc2ccccc2)cc1)c1ccc(F)c(S(=O)(=O)N2CCOCC2)c1	TEAD-YAP inh 63
COc1cc(Nc2nc(Nc3cccc(N(C)C)c3)ncc2C)cc(OC)c1OC	TEAD-YAP inh 54.1
Cc1cc(C)c2sc(NC(=O)c3ccccc3C)nc2n1	TEAD-YAP inh 61.3
Cc1ccc2c(c1)N(C)/C(=C/c1cccc[n+]1C)S2	TEAD-YAP inh 55.0
COc1cc(C=Nc2c(C)n(C)n(-c3ccccc3)c2=O)cc(Br)c1O	none
Cc1cccc(-n2ncc3c(NC4CCCCCC4)ncnc32)c1	TEAD-YAP inh 47
CN(C)CCNc1ccnc2c(-c3ccccc3F)cnn12	TEAD-YAP inh 63
Cc1c2oc3c(C)ccc(C(=O)OC(C)C4NC(=O)C(C(C)C)N(C)C(=O)CN(C)C(=O)C5CCCN5C(=O)C(C(C)C)NC4=O)c3nc-2c(C(=O)OC(C)C2NC(=O)C(C(C)C)N(C)C(=O)CN(C)C(=O)C3CCCN3C(=O)C(C(C)C)NC2=O)c(N)c1=O (stereo not drawn)	TEAD-YAP inh 96
CCOc1ccc(-c2nc(CSCC(=O)NCCCN3CCCC3)c(C)o2)cc1	none
c1cncc(Nc2nc(Nc3ccc(N4CCOCC4)cc3)c3ncn(C4CCCCC4)c3n2)c1	TEAD-YAP inh 37
CC(C)n1cnc2c(NCc3nc4ccccc4[nH]3)nc(NCc3cccnc3)nc21	TEAD-YAP inh 58.9
CN(C)c1ccc(/C=N/NC(=S)Nc2cccc(C(=O)O)c2)cc1	TEAD-YAP inh 64
O=C(Nc1ccc2c(c1)CN(C(=O)Cn1cncn1)CC2)c1ccccc1Cl	TEAD-YAP inh 46.6
O=C(c1cccnc1)N1CCc2[nH]c3ccccc3c2C1	none
CNc1cc(-c2cnn(C)c2)nc(Nc2ccc(-n3nc(C)nc3C)cc2)n1	none
O=C(Nc1nnc(COc2ccc(F)cc2)s1)c1ccc(F)cc1	none
CCN1CCN(CCC(=O)Nc2ccccc2Cl)CC1	none
C(=C\c1ccc2c(c1)OCCO2)/c1ccc2c(c1)OCCO2	TEAD-YAP inh 97.1
COc1ccc(CN(C)Cc2nc(-c3cccc(Cl)c3)no2)cc1OC	none
COc1ccc(OC)c(NC(=O)c2ccc(Cl)cc2Cl)c1	none
Cc1cccc(NC(=O)CSc2nnc(-c3ccc(NS(C)(=O)=O)cc3)o2)c1	none
O=C(O)c1ccc(N=Cc2sc3ccccc3c2O)cc1	TEAD-YAP inh 52
COc1cc(/C=C2/C(=N)N3N=C(Cc4ccccc4)SC3=NC2=O)ccc1OCCOc1ccc(C)cc1C	none
COc1ccc(CCNC(=O)c2cccc(Nc3ccncc3)n2)cc1	none
CCC(C)Nc1nc(-c2c[nH]c3ccccc23)cs1 (stereo not drawn)	FBW7 act 3.9
Cc1nc(SCc2ccc(Cl)c(Cl)c2)n[nH]1	none
C=CCn1c(SCC(=O)Nc2sc3c(c2C#N)CCC(C)C3)nc2sc3c(c2c1=O)CCCC3 (stereo not drawn)	none
O=C(/C=C/c1ccccc1)N1CCN(c2ccccc2)CC1	none
Clc1ccccc1CNc1ncnc2ccccc12	TEAD-YAP inh 48.3
CCc1ccc(Nc2ncc(C(=O)OC)c3ccccc23)cc1	FBW7 act 4.0
COc1ccc(Cc2cnc(NC(=O)/C=C/c3ccco3)s2)cc1	TEAD-YAP inh 64.5
NC1=NC(=O)/C(=C\c2ccc3ccccc3c2)S1	none
N#Cc1ccc(Cn2c(NCCO)nc3ccccc32)cc1	none
O=c1oc2ccc(Cl)cc2c(=O)n1-c1cccc(C(F)(F)F)c1	TEAD-YAP inh 76
COc1ccc(C2/C(=C(\O)c3ccc(Cl)cc3)C(=O)C(=O)N2c2nc3ccccc3s2)c(OC)c1 (stereo not drawn)	TEAD-YAP inh 41
CCC(C)c1ccc(OCCCNCCO)cc1 (stereo not drawn)	TEAD-YAP inh 40.2
Clc1ccc(Nc2nccn3c(-c4ccoc4)cnc23)cc1	TEAD-YAP inh 40
O=C(Nc1nccs1)c1cn(-c2ccccc2)nc1-c1cccnc1	TEAD-YAP inh 37.9
CC1CCCC(NC(=O)C2N(Cc3ccc(Cl)cc3)C(=O)C3C(C(=O)Nc4ccc(Cl)cc4)C4C=CC32O4)C1C (stereo not drawn)	none
Cc1cccc(NC(=O)c2sc3nc(C)cc(C)c3c2N)n1	TEAD-YAP inh 84
COc1ccccc1C(=O)NC(=S)Nc1ccccc1[N+](=O)[O-]	TEAD-YAP inh 45
CC(=O)Nc1ccc(Nc2ccnc(Nc3nccc4ccccc34)n2)cc1	TEAD-YAP inh 48
COc1ccc(OC)c(CN2CCOCC2)c1	none
O=C(/C=C/Nc1ccccc1[N+](=O)[O-])c1ccccc1	TEAD-YAP inh 67
CCN(CC)S(=O)(=O)c1ccc(C(=O)OCC(=O)c2ccc(F)cc2)cc1	none
CCc1ccc(S(=O)(=O)Nc2cc3c(C(C)=O)c(C)oc3c3ccccc23)cc1	TEAD-YAP inh 56.5
CNS(=O)(=O)c1cccc(C(=O)OCC(=O)c2cc3ccccc3o2)c1	none
COc1ccc(-c2noc(=O)n2CC(=O)Nc2ccccc2C)cc1	none
CCN1C(=O)CC(Nc2ccc(N(C)C)cc2)C1=O (stereo not drawn)	none
O=C1CCCN1CCCNc1nc(NCCO)c2ncn(CCN3CCCC3=O)c2n1	none

Source: PubChem
